CHO-K1 Ca PAM = M1 PAM counterscreen hit in parental CHO-K1 cells; ATP EC20, Fluo-8 calcium fluorescence; 0% at ATP EC20, 100% at ATP max; activation, % at 3 µM; 360,000 compounds, 0.02% hits;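 active means activation above the run cutoff, the mean activation of all test compounds plus 3 SD, cut at about 40% in these data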;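 further: peak over basal fluorescence ratio in a 140 s read after ATP addition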
CHO-K1 Ca antag = counter-screen for M1 antagonists: effect in parental CHO-K1 cells; AID 602250; 360,000 compounds, 0.6% hits; inhibition, % at 3 µM; ATP-induced calcium, Fluo-8 fluorescence;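 active means inhibition above a per-plate cutoff, the plate's mean sample inhibition plus 3 SD, cut at about 24% in these data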;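 further: 0% = DMSO plus EC80 ATP and 100% = DMSO alone without ATP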
CHRM1 agonist = human M1 muscarinic receptor agonism | activation, % at 3 µM | 360,000 compounds, 0.33% hits | CHO-K1 hM1, Fluo-8 calcium fluorescence, agonist mode; 0% DMSO, 100% acetylcholine EC100;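 active means activation above the run's mean compound activation plus 3 SD, cut at about 16% in these data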;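 further: peak over basal fluorescence ratio within a 140 s kinetic read after compound addition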
Target sequence (P11229 whole entry, looked up): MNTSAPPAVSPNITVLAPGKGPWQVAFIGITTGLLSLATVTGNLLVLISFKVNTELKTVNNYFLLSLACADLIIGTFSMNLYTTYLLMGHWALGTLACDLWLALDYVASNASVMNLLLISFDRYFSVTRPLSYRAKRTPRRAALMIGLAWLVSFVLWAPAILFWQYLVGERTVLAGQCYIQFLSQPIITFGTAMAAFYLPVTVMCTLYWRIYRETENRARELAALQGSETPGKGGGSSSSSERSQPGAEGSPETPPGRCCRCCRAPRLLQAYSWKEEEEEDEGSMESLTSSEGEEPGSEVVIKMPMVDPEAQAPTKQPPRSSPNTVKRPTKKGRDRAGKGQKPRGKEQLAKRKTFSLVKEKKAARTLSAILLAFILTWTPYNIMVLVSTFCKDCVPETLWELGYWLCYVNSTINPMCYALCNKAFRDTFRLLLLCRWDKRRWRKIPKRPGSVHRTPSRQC
M1 ag parental = nonselective activator or artifact in parental CHO-K1 cells; Fluo-8 calcium fluorescence; scaled to maximal ATP response, vehicle zero; activation, % at 3 µM; 360,000 compounds, 0.48% hits; AID 602248; in the data active means activation above about 15%;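 further: untransfected CHO-K1 host cells lacking M1 receptor as counterscreen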
M1 PAM = positive allosteric modulators of human M1 muscarinic receptor; P11229; CHO-K1 hM1, Fluo-8 calcium fluorescence, ACh EC20; 0% = ACh EC20, 100% = maximal ACh; activation, % at 3 µM; 360,000 compounds, 0.088% hits; AID 588819; in the data active means activation above about 19%, passing the limit was not always enough
CHRM1 antagonist = antagonists of human M1 muscarinic receptor | CHO-K1 hM1, Fluo-8 calcium fluorescence, ACh EC80 antagonist | inhibition, % at 3 µM | 360,000 compounds, 1.3% hits | AID 588852 | P11229;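 active means percent inhibition above its own plate's cutoff, namely the mean of that plate's compound wells plus 3 SD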;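 further: peak over basal fluorescence ratio during 140 s after agonist addition; 0% = ACh EC80 plus DMSO and 100% = DMSO alone without agonist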
* hit, by the source's call; . = no result shown. A selection: hits, their analogues and other compounds. The true share with any hit is near 2.3%.

SMILES | CHO-K1 Ca PAM | CHO-K1 Ca antag | CHRM1 agonist | M1 ag parental | M1 PAM | CHRM1 antagonist
O=C(Nc1ccc(C(=O)N2CCN(c3ccccc3)CC2)cc1)C1=CSCCO1 | -15.8 | -6.6 | -1.3 | 4.0 | 5.8 | -9.5
CC(=O)Nc1cccc(-c2ccnc3c2CC(C)(C(=O)NCc2ccc(N(C)C)cc2)O3)c1 (stereo unspecified) | -10.0 | 10.5 | 2.4 | -0.1 | 8.4 | -0.5
O=C(NCc1ccccc1)C(c1cccnc1)N(C(=O)c1csnn1)c1ccccc1 (stereo unspecified) | 6.7 | -13.2 | -5.0 | 2.5 | 11.2 | -10.8
CC(=O)Nc1ccc(NC(=O)COc2cccc3c2OC(C)(C)C3)cc1 | 15.1 | -10.9 | -1.9 | 1.4 | 10.1 | -5.1
CC1(C)CC(NC(=O)c2cc(S(=O)(=O)N3CCOCC3)c(Cl)cc2Cl)CC(C)(C)N1 | 9.5 | -6.8 | 0.6 | 1.5 | 30.6* | -25.4
O=C(COC(=O)/C=C/c1ccccc1)Nc1ccc2c(c1)OCCO2 | 5.8 | -20.3 | 2.0 | 0.4 | 27.4* | -18.4
O=C(CN1CCN(C2CCCCC2)CC1)NCCC1=CCCCC1 | -10.3 | 2.2 | 44.6* | -0.1 | -14.2 | -8.6
Cn1c(=O)c2c(nc(NCc3ccco3)n2C)n(C)c1=O | -2.9 | 6.2 | -6.4 | 0.3 | 3.2 | -8.9
CC1(C)CC[C@]2(C(=O)O)CC[C@]3(C)C(=CC[C@@H]4[C@@]5(C)CC[C@H](O[C@@H]6O[C@H](C(=O)O)[C@@H](O)[C@H](O[C@@H]7OC[C@H](O)[C@H](O)[C@H]7O)[C@H]6O)C(C)(C)[C@@H]5CC[C@]43C)[C@@H]2C1 | -16.5 | 24.3* | 1.6 | -0.1 | -8.5 | 19.4
CC(C)C[C@H]1CN=C(Nc2ccccc2)N1CCc1ccc(F)cc1 | -16.6 | 22.6 | 50.2* | 64.2* | -32.4 | 25.0
CCOC(=O)C1=C(C)Nc2nc3ccccc3n2C1c1ccc(O)cc1 (stereo unspecified) | 0.3 | -6.1 | -0.9 | 0.4 | 1.8 | -2.6
Cc1c(C(=O)N2CCN(c3ccccc3)CC2)oc2c1C(=O)CC(C)(C)C2 | -24.1 | 12.3 | 0.3 | 7.4 | -15.0 | 30.0*
CC1=C(C)/C(=N\OS(=O)(=O)c2ccc(C)cc2)C=CC1=O | -10.5 | 34.3* | 2.5 | 7.3 | -10.1 | 30.7*
Cc1cccc(/C=N/NC(=O)c2ccc(Br)cc2)c1 | 14.7 | 6.6 | -6.9 | 17.1* | 5.1 | 3.5
CCOC(=O)C1CCN(C(=O)c2cccnc2)CC1 | -0.9 | 5.9 | -2.9 | -0.2 | 27.5* | 11.6
COc1cc(CN2C[C@@H](CO)O[C@@H](n3cnc4c(NC5CCC5)ncnc43)C2)cc(OC)c1OC | 32.0 | -9.4 | 3.4 | 0.1 | 5.1 | -7.9
CCCCNC(=S)N/N=C1\C(=O)c2cccc3cccc1c23 | -9.3 | 24.6* | -4.8 | -0.3 | -7.1 | 3.2
CSc1ccccc1C(=O)Nc1cccc(C(C)O)c1 (stereo unspecified) | 10.9 | -1.1 | -3.7 | -0.1 | 5.6 | -7.3
O=C(Nc1c(C(=O)N2CCOCC2)cnn1-c1ccccc1)c1ccc(F)cc1 | -24.9 | 4.7 | 1.3 | -0.2 | 12.2 | -8.3
COc1ccc(C(=O)COc2ncnc3cc(Cl)ccc23)cc1 | 7.0 | -13.3 | -1.8 | 5.4 | -7.2 | 5.6
COc1ccc(CN(C(=O)Cc2c[nH]c3ccccc23)C(C(=O)NC2CCCCC2)c2ccc(C)o2)cc1 (stereo unspecified) | 4.8 | -1.3 | -6.9 | 1.6 | -10.1 | 14.3
OC12CCCCC1C(c1ccc3c(c1)OCO3)N(Cc1ccc(F)cc1)CC2 (stereo unspecified) | 10.5 | 6.9 | -2.8 | 26.5* | 7.6 | -5.1
COc1cccc(/C=C2/CN(C)CC3=C2OC(N)=C(C#N)C3c2cccc(OC)c2)c1 (stereo unspecified) | 17.3 | -17.9 | -4.5 | 1.0 | 4.6 | -30.2
COc1ccccc1NS(=O)(=O)c1cccc(-n2c(O)c(C=Nc3ccccc3C(=O)O)c3ccccc3c2=O)c1 | 17.3 | -15.4 | -4.8 | -0.6 | -1.5 | 69.8*
Cc1ccsc1C1C(C#N)=C(N)N(N(C)C)C2=C1C(=O)CCC2 (stereo unspecified) | 9.1 | -9.0 | -5.4 | 0.6 | -0.7 | 39.1*
SMILES | CHO-K1 Ca PAM | CHO-K1 Ca antag | CHRM1 agonist | M1 ag parental | M1 PAM | CHRM1 antagonist
CCOC(=O)c1c(S(=O)(=O)N2CCN(c3ccc(C(C)=O)cc3)CC2)c(C)n(C)c1C | 19.9 | -17.4 | -3.9 | 2.2 | 8.8 | -7.9
COCCCNC(=O)Cc1coc2ccc3ccccc3c12 | 8.8 | -10.1 | -6.0 | 0.6 | 6.9 | -4.5
COc1ccc(-c2ccc(CCC(=O)O)n2CC(=O)Nc2ccccc2C)cc1 | -6.4 | 11.1 | -3.7 | 3.6 | 4.8 | -1.7
CN(C)CCCN(C(=O)CCc1ccccc1)c1nc2c(F)cccc2s1 | 20.5 | 0.5 | -7.1 | 17.9* | 7.5 | -10.6
COc1ccc(C)cc1Nc1n[n+](-c2ccccc2)c(-c2cc(OC)c(OC)cc2Br)s1 | 4.2 | -15.5 | -6.6 | -0.2 | 6.0 | -10.4
O=C(NCCCN1CCN(Cc2ccccc2)CC1)C1CCN(c2nnc(-n3cccc3)s2)CC1 | 8.6 | -4.4 | -4.2 | 1.1 | -20.6 | 43.7*
COC(=O)c1ccccc1Oc1cc(C(F)(F)F)nc(-c2ccccn2)n1 | -22.6 | 6.1 | -4.2 | -0.4 | -1.2 | 5.4
COc1ccc(S(=O)(=O)N2CCCOC2CNC(=O)C(=O)NCc2ccccc2C)cc1 (stereo unspecified) | 18.3 | -3.4 | 2.2 | 2.0 | 7.5 | -14.0
COc1ccccc1NC(=O)N1CCc2[nH]c3ccc(F)cc3c2C1 | 23.0 | -16.3 | 26.3* | 1.9 | -9.8 | -17.3
CCSc1nc2c(cnn2-c2ccccc2)c(=O)n1N | -11.8 | -1.4 | -1.8 | 0.2 | -2.8 | -5.8
CCOC(=O)N1CCN(S(=O)(=O)c2ccc(C(=O)Nc3ccc4c(c3)C(=O)NC4=O)cc2)CC1 | 21.6 | -5.1 | -3.4 | 1.0 | 5.9 | -7.5
CCOc1ccc(-c2c(C(=O)N/N=C/c3ccsc3)nnn2-c2nonc2N)cc1 | 21.6 | -21.3 | 27.9* | 7.3 | 9.0 | -8.5
CCOC(=O)C1CCCN(C(=O)c2cc(C)n(C(C)(C)C)n2)CC1 (stereo unspecified) | 11.3 | -16.5 | -3.2 | 1.3 | 5.6 | -13.3
CCOc1ccccc1C(=O)NC1CC2CCCC(C1)N2Cc1ccc(C)cc1 (stereo unspecified) | 1.4 | -4.3 | -9.3 | -0.3 | -23.8 | 42.9*
CN(C)c1cccc2c(S(=O)(=O)NC(=O)[C@H]3O[C@@H](n4cnc5c(N)ncnc54)[C@H](O)[C@@H]3O)cccc12 | 14.3 | -15.6 | -1.8 | -0.1 | 2.6 | -34.0
Cc1ccc(S(=O)(=O)CCC(=O)OCC(=O)N(C)CC(=O)Nc2ccc(F)cc2)cc1 | -3.5 | -1.1 | -3.2 | 0.2 | -11.3 | 20.0*
Cc1ccc(/C=C(\C#N)C(=O)N2CCCC2)c(C)c1 | -5.0 | 0.1 | -2.0 | -1.1 | 7.0 | -11.3
